Assay results as given in PubChem BioAssay AID1159580 (chemical genetic matrix, 2015).
The whole screen tested about 5,500 compounds, of which about 2,000 (36%) were called active. Inconclusive results (about 18%) are left out. No stated cut-off is given here; in the data, active means normalized growth mostly below about 0.91 (no sharp cut-off); inconclusive means no clear call, values can overlap the other calls; inactive means mostly above about 0.92. The list shows a part of the results.

Test: chemical genetic growth profiling, strain panel (AID 1159580);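 further: tested at 20 µM; growth read once vehicle control cultures reached saturation at 30 °C; 1 = growth at the plate median or of vehicle wells; lower values mean less growth of the strain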
Conditions: growth OD

Measured: normalized growth

CCC(C)C(OC(C)=O)C(=O)OC1C(O)C2C3(C)C=CC(=O)C(C)(C)C3CC(OC(=O)C(O)C(C)C)C2(C)C23OC2CC(c2ccoc2)C13C (stereo unspecified)
inactive: S. cerevisiae deletion strains, locus YAL013W, strain DEP1, hits give low values 1.01 | S. cerevisiae deletion strains, locus YBR021W, strain FUR4, hits give low values 0.996 | S. cerevisiae deletion strains, locus YBR229C, strain ROT2, hits give low values 0.989 | S. cerevisiae deletion strains, locus YCL029C, strain bik1, hits give low values 0.978 | S. cerevisiae deletion strains, locus YDL035C, strain GPR1, hits give low values 0.976 | S. cerevisiae deletion strains, locus YDL074C, strain BRE1, hits give low values 1.02 | S. cerevisiae deletion strains, locus YDL101C, strain DUN1, hits give low values 1 | S. cerevisiae deletion strains, locus YDL134C, strain PPH21, hits give low values 1 | S. cerevisiae deletion strains, locus YDL185W, strain tfp1, hits give low values 0.988 | S. cerevisiae deletion strains, locus YDL192W, strain arf1, hits give low values 0.989 | S. cerevisiae deletion strains, locus YDR101C, strain arx1, hits give low values 0.991 | S. cerevisiae deletion strains, locus YDR150W, strain NUM1, hits give low values 1.01 | S. cerevisiae deletion strains, locus YDR162C, strain NBP2, hits give low values 1.02 | S. cerevisiae deletion strains, locus YDR318W, strain mcm21, hits give low values 0.966 | S. cerevisiae deletion strains, locus YDR388W, hits give low values 0.988 | S. cerevisiae deletion strains, locus YDR502C, strain sam2, hits give low values 1.02 | S. cerevisiae deletion strains, locus YEL061C, strain CIN8, hits give low values 1 | S. cerevisiae deletion strains, locus YER110C, hits give low values 0.992 | S. cerevisiae deletion strains, locus YER155C, strain BEM2, hits give low values 1 | S. cerevisiae deletion strains, locus YER167W, strain BCK2, hits give low values 0.982 | S. cerevisiae deletion strains, locus YGL078C, strain dbp3, hits give low values 1 | S. cerevisiae deletion strains, locus YGL086W, strain mad1, hits give low values 0.978 | S. cerevisiae deletion strains, locus YGL248W, strain PDE1, hits give low values 0.999 | S. cerevisiae deletion strains, locus YGR078C, strain PAC10, hits give low values 1.04 | S. cerevisiae deletion strains, locus YGR135W, strain pre9, hits give low values 1.02 | S. cerevisiae deletion strains, locus YGR229C, strain SMI1, hits give low values 1.02 | S. cerevisiae deletion strains, locus YGR252W, strain gcn5, hits give low values 0.946 | S. cerevisiae deletion strains, locus YHR030C, strain SLT2, hits give low values 0.994 | S. cerevisiae deletion strains, locus YHR079C, strain IRE1 (second series), hits give low values 1 | S. cerevisiae deletion strains, locus YHR094C, strain hxt1, hits give low values 0.988 | S. cerevisiae deletion strains, locus YHR129C, strain ARP1, hits give low values 1 | S. cerevisiae deletion strains, locus YHR200W, strain rpn10, hits give low values 0.987 | S. cerevisiae deletion strains, locus YIL066C, strain RNR3, hits give low values 0.994 | S. cerevisiae deletion strains, locus YIL073C, strain SPO22, hits give low values 0.902 | S. cerevisiae deletion strains, locus YIL125W, strain kgd1, hits give low values 0.986 | S. cerevisiae deletion strains, locus YIR030C, strain dcg1, hits give low values 0.988 | S. cerevisiae deletion strains, locus YJL095W, strain BCK1, hits give low values 1.05 | S. cerevisiae deletion strains, locus YJL134W, strain LCB3, hits give low values 0.997 | S. cerevisiae deletion strains, locus YJL168C, strain set2, hits give low values 0.992 | S. cerevisiae deletion strains, locus YJL187C, strain SWE1 (second series), hits give low values 1.01 | S. cerevisiae deletion strains, locus YJR043C, strain POL32, hits give low values 0.969 | S. cerevisiae deletion strains, locus YJR075W, strain HOC1, hits give low values 1.01 | S. cerevisiae deletion strains, locus YKL009W, strain mrt4, hits give low values 1.08 | S. cerevisiae deletion strains, locus YKL068W, hits give low values 1 | S. cerevisiae deletion strains, locus YKL085W, strain MDH1 (second series), hits give low values 1.04 | S. cerevisiae deletion strains, locus YKL085W, strain MDH1, hits give low values 1.04 | S. cerevisiae deletion strains, locus YKL190W, strain CNB1, hits give low values 0.998 | S. cerevisiae deletion strains, locus YKR001C, strain vps1, hits give low values 0.991 | S. cerevisiae deletion strains, locus YLR039C, strain RIC1, hits give low values 0.962 | S. cerevisiae deletion strains, locus YLR058C, strain SHM2, hits give low values 0.995 | S. cerevisiae deletion strains, locus YLR102C, strain apc9, hits give low values 0.982 | S. cerevisiae deletion strains, locus YLR262C, strain YPT6, hits give low values 0.973 | S. cerevisiae deletion strains, locus YLR268W, strain sec22, hits give low values 1.02 | S. cerevisiae deletion strains, locus YLR330W, strain CHS5, hits give low values 0.996 | S. cerevisiae deletion strains, locus YLR342W, strain FKS1 (second series), hits give low values 0.987 | S. cerevisiae deletion strains, locus YLR371W, strain rom2, hits give low values 0.985 | S. cerevisiae deletion strains, locus YLR418C, strain cdc73, hits give low values 1 | S. cerevisiae deletion strains, locus YML016C, strain PPZ1, hits give low values 1 | S. cerevisiae deletion strains, locus YML032C, strain rad52, hits give low values 0.97 | S. cerevisiae deletion strains, locus YML124C, strain tub3, hits give low values 0.993 | S. cerevisiae deletion strains, locus YMR078C, strain ctf18, hits give low values 0.977 | S. cerevisiae deletion strains, locus YMR223W, strain ubp8, hits give low values 0.983 | S. cerevisiae deletion strains, locus YMR263W, strain SAP30, hits give low values 1.04 | S. cerevisiae deletion strains, locus YMR307W, strain GAS1, hits give low values 0.912 | S. cerevisiae deletion strains, locus YNL067W, strain RPL9B, hits give low values 1.03 | S. cerevisiae deletion strains, locus YNL128W, strain TEP1, hits give low values 1.01 | S. cerevisiae deletion strains, locus YNL153C, strain GIM3, hits give low values 1.05 | S. cerevisiae deletion strains, locus YNL233W, strain BNI4, hits give low values 1.03 | S. cerevisiae deletion strains, locus YNL250W, strain rad50, hits give low values 0.992 | S. cerevisiae deletion strains, locus YNL271C, strain bni1, hits give low values 0.993 | S. cerevisiae deletion strains, locus YNL298W, strain CLA4, hits give low values 0.99 | S. cerevisiae deletion strains, locus YNL307C, strain MCK1, hits give low values 0.979 | S. cerevisiae deletion strains, locus YNL322C, strain KRE1, hits give low values 0.999 | S. cerevisiae deletion strains, locus YNR052C, strain pop2, hits give low values 0.988 | S. cerevisiae deletion strains, locus YOL006C, strain TOP1, hits give low values 0.949 | S. cerevisiae deletion strains, locus YOL012C, strain htz1 2.38 | S. cerevisiae deletion strains, locus YOL147C, strain pex11, hits give low values 0.999 | S. cerevisiae deletion strains, locus YOR061W, strain CKA2, hits give low values 1 | S. cerevisiae deletion strains, locus YOR069W, strain VPS5, hits give low values 0.978 | S. cerevisiae deletion strains, locus YOR136W, strain idh2, hits give low values 0.979 | S. cerevisiae deletion strains, locus YOR144C, strain elg1, hits give low values 1 | S. cerevisiae deletion strains, locus YOR184W, strain ser1, hits give low values 0.946 | S. cerevisiae deletion strains, locus YOR316C, strain cot1, hits give low values 0.996 | S. cerevisiae deletion strains, locus YPL055C, strain LGE1, hits give low values 1.05 | S. cerevisiae deletion strains, locus YPL241C, strain CIN2, hits give low values 1 | S. cerevisiae deletion strains, locus YPR119W, strain clb2, hits give low values 0.993 | S. cerevisiae deletion strains, locus YPR141C, strain kar3, hits give low values 0.99 | S. cerevisiae deletion strains, locus YPR163C, strain tif3, hits give low values 0.986 | S. cerevisiae deletion strains, locus YPR167C, strain met16, hits give low values 0.99 | S. cerevisiae deletion strains, strain wtn01, hits give low values 1 | S. cerevisiae strains, strain wild type, hits give low values 0.985
